In PubChem BioAssay (NCI):
This is part of a sample that, as a whole, favours compounds with a hit. Of some 83,000 tested, about 20% had one in any assay.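 Activity criterion: percent growth below 10, measured after cells in 96-well plates were exposed to a single compound concentration for 48 hours.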 Calls of active or inactive are those of the source.

The compounds below were run on HL-60(TB) leukemia (assay: NCI-60 one-dose screen, 48 h (100 = growth as untreated, 0 = no growth, -100 = all killed)). Settings: 10 µM unless noted.
For `O=C(Nc1cccc(Cl)c1)Nc1cccc(Cl)c1`, the growth was 43.9% (inactive).
For `CCOC(=O)C1=C(C)NC(SCc2nnc(-c3ccc(Cl)cc3)o2)=NC1c1ccc(Cl)cc1` (stereo not given), the growth was 21.4% (inactive).
For `O=c1oc2c(cc1-c1ccccc1)c(=O)[nH]c1ccccc12`, the growth was 98.1% (inactive).
In the case of `O=C(Nn1cnc2ccccc21)N1CCCC1`, the growth is reported as 87.1% (inactive).
In the case of `COc1cc2c(cc1OCCCCN1CCN(C(=S)SCCC(C#N)(c3ccccc3)c3ccccc3)CC1)N=C[C@@H]1CCCN1C2=O`, the growth is reported as -40.8% (active).
`Cc1nc2sccn2c1-c1csc(Nc2cccc(Cl)c2C)n1` was tested, and the growth was 36.4% (inactive).
`COc1ccc(-c2nc(SCC(=O)Nc3ccc(C(C)=O)cc3)[nH]c(=O)c2C#N)cc1` was tested, and the growth was 88.2% (inactive).
`O=C(Nc1cccc(-n2cc(-c3ccncc3)c(-c3cc(O)cc(Cl)c3)n2)c1)Nc1ccc(Cl)c(C(F)(F)F)c1` was tested, and the growth was -26.9% (active).
With `COc1ccc(-c2cc(-c3nnc(SCC(=O)Nc4ccc(C(C)=O)cc4)n3-c3ccccc3)c3ccccc3n2)cc1OC` the growth was 100% (inactive).
In the case of `CCN(CCCCCCN1CC(=O)N(CCCCCCN(CC)Cc2ccccc2OC)CC1=O)Cc1ccccc1OC`, the growth is reported as 60.6% (inactive).
For `COC(=O)c1cc2c(=O)[nH]cc3c2c(n1)CCC3`, the growth was 74.6% (inactive).
In the case of `O=C(Nc1cccc(C2=NCCN2)c1)c1ccc(-c2ccc(C(=O)Nc3cccc(C4=NCCN4)c3)cc2)cc1`, the growth is reported as 16% (inactive).
With `O=C1c2ccc3c4c(ccc(c24)C(=O)N1CCCNCc1ccccc1F)C(=O)N(CCCNCc1ccccc1F)C3=O` the growth was -59% (active).
In the case of `CNC(=O)c1ccccc1Nc1nc(Nc2cc(OC)c(OC)c(OC)c2)ncc1Br`, the growth is reported as 19% (inactive).
With `Clc1ccc(Nc2ccnc(N3CCN(c4ccnc5cc(Cl)ccc45)CC3)n2)cc1` the growth was 72.1% (inactive).
`COC(=O)c1c2c(c(C)[n+]([O-])c1C)C(=O)C=CC2=O` was tested, and the growth was -7.95% (active).
With `CCCCc1n(Cc2ccc3ccccc3c2)cc[n+]1Cc1ccc2ccccc2c1` the growth was -52.6% (active).
In the case of `CSc1ncc2ncn(C3OC(CO)C(O)C3O)c2n1` (stereo not given), the growth is reported as 114% (inactive).
With `CCCCCCCCCCCCCCn1cc(C2=C(c3coc4ccc(OC)cc34)C(=O)NC2=O)c2ccccc21` the growth was 129% (inactive).
For `Cc1cc(C(=O)Nc2ncc(Cc3cccc(C(F)(F)F)c3)s2)c2ccccc2n1`, the growth was -33.8% (active).
With `Cc1cc(C(=O)Nc2cc(Nc3ncccc3-c3ncnc4nc[nH]c34)ccc2F)cc(C(C)(C)C#N)c1` the growth was 26.4% (inactive).
For `C=C1CC[C@@H]2[C@@](C)(CCC[C@]2(C)C(=O)O)[C@@H]1CC[C@H](CO)CCO`, the growth was 93.7% (inactive).
`O=C1Nc2cc(-c3ccc(NC(=O)C4CC4)cc3)ccc2/C1=C/c1ccc[nH]1` was tested, and the growth was 100% (inactive).
For `CN1C(=O)N(C)C2(c3ccccc3)OC(=S)NC12c1ccccc1` (stereo not given), the growth was 95.6% (inactive).
In the case of `Cc1nn(-c2ccc(F)cc2)c2ncnc(Nc3ccc(NC(=O)Nc4ccc(Cl)c(C(F)(F)F)c4)cc3)c12`, the growth is reported as 13.2% (inactive).
With `OCCN1CCN(c2cc(-c3cccc(OC(F)(F)F)c3)nc3ccc(N4CCCC4)cc23)CC1` the growth was 62.8% (inactive).
With `CC(CNC(Cc1ccccc1)c1ccccc1)NC(Cc1ccccc1)c1ccccc1` (stereo not given) the growth was 26.2% (inactive).
With `CCOC(=O)n1cc(-c2nonc2-c2cn(C)c3ncccc23)c2ccccc21` the growth was 84.7% (inactive).
`OC(c1cccc(C(F)(F)F)c1)c1cnccc1NC1CCCCCC1` (stereo not given) was tested, and the growth was -30.7% (active).
For `C/C(=N/NC(N)=S)c1sc(Nc2cccc(Cl)c2)nc1C`, the growth was 65% (inactive).
With `CCN(CCNc1ccc(C)c2sc3ccccc3c(=O)c12)CC(C)(C)O` the growth was 43.5% (inactive).
For `COc1ccc(/C=C/c2ccc3ccccc3n2)c(OC)c1`, the growth was 40.7% (inactive).
For `C/C(=N\Nc1ccccc1)c1ccc(NC2=CC(=O)c3ccccc3C2=O)cc1`, the growth was 80.6% (inactive).
In the case of `CCN(CC)CCN1c2nc3ccccc3cc2Sc2cc3ccccc3nc21`, the growth is reported as -21.1% (active).
`CC(=O)c1ccc(Nc2nc(C(C)=O)c(C)s2)cc1` was tested, and the growth was 88% (inactive).
With `O=C(Nc1cccc([N+](=O)[O-])c1)c1ccc(Cl)c(Cl)c1` the growth was 87.8% (inactive).
For `C=C1C(=O)O[C@H]2[C@H]1CC/C(Cn1cc(-c3ccsc3)nn1)=C\CC[C@@]1(C)O[C@@H]21`, the growth was -23.5% (active).
In the case of `N#CC(C#N)N=Nc1cc(Cl)ccc1Cl`, the growth is reported as 85.2% (inactive).
In the case of `O=C1CC(c2ccc(Cl)cc2)c2ncn(-c3cccc(Cl)c3)c2N1` (stereo not given), the growth is reported as -4.87% (active).
`CCCCCCCCCCCCCCCCCCOc1ccc(CC(=O)OCC[N+](C)(C)C)cc1` was tested, and the growth was 2.32% (active).
